# The supplement of paper PMC4022240
# ± gives the standard deviation.
# T1: HaloTag-ATRX ADD domain (163-292)
# T1 chain: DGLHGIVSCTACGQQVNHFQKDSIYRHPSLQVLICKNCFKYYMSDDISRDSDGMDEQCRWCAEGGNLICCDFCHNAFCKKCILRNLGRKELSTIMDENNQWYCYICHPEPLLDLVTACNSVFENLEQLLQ
# Experiments:
# Assay in all cases: peptide microarray binding signal (635 nm), min-max normalized on array (fraction of array maximum); higher = stronger binding
# [1] = target: T1, HaloTag-ATRX ADD domain (163-292)
# In short: (§1)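 For each library, binding signal was taken as the triplicate-spot mean intensity and then min-max scaled. Spots of histone 13-mer peptide–cellulose conjugates on nitrocellulose, printed in triplicate with a Cy3 tracer, were probed for 1 h at 4°C with either biotin-labelled HaloTag reader fusions (10 nM to 1 μM) and streptavidin-Alexa Fluor 647 or rabbit histone antibodies (1:10,000 to 1:2,000) and anti-rabbit Alexa 647. Readout at 635 nm came from an Axon GenePix 4000B.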
# [2] = target: HaloTag-ING2 PHD (mouse Ing2 200-280)
# In short: as §1
# [3] = target: anti-H3K4me3 antibody ab8580
# In short: as §1
# [4] = target: anti-H3K9me3 antibody ab8898
# In short: as §1
# [5] = peptide region: H3 1-13, peptide modifications: H3T6ph H3K9me3, binder concentration: 1:2,000 dilution
# [6] = peptide region: H3 1-13, peptide modifications: H3T6ph H3K9me3, binder concentration: 1:10,000 dilution
# [7] = peptide region: H3 1-13, peptide modifications: H3T6ph H3R8cit, binder concentration: 1:2,000 dilution
# [8] = peptide region: H3 1-13, peptide modifications: H3T6ph H3R8cit, binder concentration: 1:10,000 dilution
# [9] = peptide region: H3 1-13, peptide modifications: H3T6ph H3R8me1, binder concentration: 1:2,000 dilution
# [10] = peptide region: H3 1-13, peptide modifications: H3T6ph H3R8me1, binder concentration: 1:10,000 dilution
# [11] = peptide region: H3 1-13, peptide modifications: H3T6ph H3R8me2a, binder concentration: 1:2,000 dilution
# [12] = peptide region: H3 1-13, peptide modifications: H3T6ph H3R8me2a, binder concentration: 1:10,000 dilution
# [13] = peptide region: H3 1-13, peptide modifications: H3T6ph H3R8me2s, binder concentration: 1:2,000 dilution
# [14] = peptide region: H3 1-13, peptide modifications: H3T6ph H3R8me2s, binder concentration: 1:10,000 dilution
# [15] = peptide region: H3 1-13, peptide modifications: H3T6ph, binder concentration: 1:2,000 dilution
# [16] = peptide region: H3 1-13, peptide modifications: H3T6ph, binder concentration: 1:10,000 dilution
# [17] = peptide region: H3 5-17, binder concentration: 1:2,000 dilution
# [18] = peptide region: H3 5-17, binder concentration: 1:10,000 dilution
# [19] = peptide region: H3 5-17, peptide modifications: H3K9ac H3K14ac, binder concentration: 1:2,000 dilution
# [20] = peptide region: H3 5-17, peptide modifications: H3K9ac H3K14ac, binder concentration: 1:10,000 dilution
# [21] = peptide region: H3 5-17, peptide modifications: H3K9ac H3K14me1, binder concentration: 1:2,000 dilution
# [22] = peptide region: H3 5-17, peptide modifications: H3K9ac H3K14me1, binder concentration: 1:10,000 dilution
# [23] = peptide region: H3 5-17, peptide modifications: H3K9ac H3K14me2, binder concentration: 1:2,000 dilution
# [24] = peptide region: H3 5-17, peptide modifications: H3K9ac H3K14me2, binder concentration: 1:10,000 dilution
binder,measurement,setting,value
ARTKQTARKSTGG [H3 1-13 A R T K Q Tph A R Kme3 S T G G],peptide microarray binding signal,"[1]; peptide region: H3 1-13, peptide modifications: H3T6ph H3K9me3, binder concentration: 50 nM",0.007335 ± 6.2e-05
same,peptide microarray binding signal,"[1]; peptide region: H3 1-13, peptide modifications: H3T6ph H3K9me3, binder concentration: 500 nM",0.01343 ± 9.1e-05
same,peptide microarray binding signal,"[2]; peptide region: H3 1-13, peptide modifications: H3T6ph H3K9me3, binder concentration: 10 nM",0.0229 ± 0.0005
same,peptide microarray binding signal,"[2]; peptide region: H3 1-13, peptide modifications: H3T6ph H3K9me3, binder concentration: 100 nM",0.0339 ± 0.003
same,peptide microarray binding signal,[3]; [5],0.0494 ± 0.0093
same,peptide microarray binding signal,[3]; [6],0.0422 ± 0.0078
same,peptide microarray binding signal,[4]; [5],0.269 ± 0.024
same,peptide microarray binding signal,[4]; [6],0.17 ± 0.021
ARTKQTARKSTGG [H3 1-13 A R T K Q Tph A Rcit K S T G G],peptide microarray binding signal,"[1]; peptide region: H3 1-13, peptide modifications: H3T6ph H3R8cit, binder concentration: 50 nM",0.00461 ± 9.2e-05
same,peptide microarray binding signal,"[1]; peptide region: H3 1-13, peptide modifications: H3T6ph H3R8cit, binder concentration: 500 nM",0.00667 ± 0.00019
same,peptide microarray binding signal,"[2]; peptide region: H3 1-13, peptide modifications: H3T6ph H3R8cit, binder concentration: 10 nM",0.004536 ± 4e-05
same,peptide microarray binding signal,"[2]; peptide region: H3 1-13, peptide modifications: H3T6ph H3R8cit, binder concentration: 100 nM",0.00652 ± 0.00029
same,peptide microarray binding signal,[3]; [7],0.000396
same,peptide microarray binding signal,[3]; [8],0.000114 ± 1.3e-06
same,peptide microarray binding signal,[4]; [7],0.000332 ± 8.8e-06
same,peptide microarray binding signal,[4]; [8],0.000807 ± 2.5e-05
ARTKQTARKSTGG [H3 1-13 A R T K Q Tph A Rme K S T G G],peptide microarray binding signal,"[1]; peptide region: H3 1-13, peptide modifications: H3T6ph H3R8me1, binder concentration: 50 nM",0.00476 ± 9.2e-05
same,peptide microarray binding signal,"[1]; peptide region: H3 1-13, peptide modifications: H3T6ph H3R8me1, binder concentration: 500 nM",0.022 ± 0.0012
same,peptide microarray binding signal,"[2]; peptide region: H3 1-13, peptide modifications: H3T6ph H3R8me1, binder concentration: 10 nM",0.00507 ± 0.0011
same,peptide microarray binding signal,"[2]; peptide region: H3 1-13, peptide modifications: H3T6ph H3R8me1, binder concentration: 100 nM",0.0331 ± 0.012
same,peptide microarray binding signal,[3]; [9],0.00111 ± 7.2e-05
same,peptide microarray binding signal,[3]; [10],0.00148 ± 0.0001
same,peptide microarray binding signal,[4]; [9],0.00234 ± 0.00042
same,peptide microarray binding signal,[4]; [10],0.00213 ± 7.1e-05
ARTKQTARKSTGG [H3 1-13 A R T K Q Tph A Rme2a K S T G G],peptide microarray binding signal,"[1]; peptide region: H3 1-13, peptide modifications: H3T6ph H3R8me2a, binder concentration: 50 nM",0.00677 ± 0.00082
same,peptide microarray binding signal,"[1]; peptide region: H3 1-13, peptide modifications: H3T6ph H3R8me2a, binder concentration: 500 nM",0.0179 ± 0.002
same,peptide microarray binding signal,"[2]; peptide region: H3 1-13, peptide modifications: H3T6ph H3R8me2a, binder concentration: 10 nM",0.00961 ± 0.00061
same,peptide microarray binding signal,"[2]; peptide region: H3 1-13, peptide modifications: H3T6ph H3R8me2a, binder concentration: 100 nM",0.054 ± 0.0051
same,peptide microarray binding signal,[3]; [11],0.00166 ± 0.00015
same,peptide microarray binding signal,[3]; [12],0.0012 ± 1.2e-05
same,peptide microarray binding signal,[4]; [11],0.00384 ± 0.00058
same,peptide microarray binding signal,[4]; [12],0.00185 ± 6.1e-05
ARTKQTARKSTGG [H3 1-13 A R T K Q Tph A Rme2s K S T G G],peptide microarray binding signal,"[1]; peptide region: H3 1-13, peptide modifications: H3T6ph H3R8me2s, binder concentration: 50 nM",0.0201 ± 0.0019
same,peptide microarray binding signal,"[1]; peptide region: H3 1-13, peptide modifications: H3T6ph H3R8me2s, binder concentration: 500 nM",0.0152 ± 0.0026
same,peptide microarray binding signal,"[2]; peptide region: H3 1-13, peptide modifications: H3T6ph H3R8me2s, binder concentration: 10 nM",0.0119 ± 0.00043
same,peptide microarray binding signal,"[2]; peptide region: H3 1-13, peptide modifications: H3T6ph H3R8me2s, binder concentration: 100 nM",0.0145 ± 0.00066
same,peptide microarray binding signal,[3]; [13],0.00287 ± 9.2e-05
same,peptide microarray binding signal,[3]; [14],0.000571
same,peptide microarray binding signal,[4]; [13],0.0029 ± 6.7e-05
same,peptide microarray binding signal,[4]; [14],0.00646 ± 0.0018
ARTKQTARKSTGG [H3 1-13 A R T K Q Tph A R K S T G G],peptide microarray binding signal,"[1]; peptide region: H3 1-13, peptide modifications: H3T6ph, binder concentration: 50 nM",0.004044 ± 1.6e-05
same,peptide microarray binding signal,"[1]; peptide region: H3 1-13, peptide modifications: H3T6ph, binder concentration: 500 nM",0.009 ± 0.00047
same,peptide microarray binding signal,"[2]; peptide region: H3 1-13, peptide modifications: H3T6ph, binder concentration: 10 nM",0.0046 ± 0.00047
same,peptide microarray binding signal,"[2]; peptide region: H3 1-13, peptide modifications: H3T6ph, binder concentration: 100 nM",0.0195 ± 0.002
same,peptide microarray binding signal,[3]; [15],0.000793 ± 7.5e-05
same,peptide microarray binding signal,[3]; [16],0.000285 ± 3.1e-06
same,peptide microarray binding signal,[4]; [15],0.000755 ± 2.9e-05
same,peptide microarray binding signal,[4]; [16],0.000288
QTARKSTGGKAPR [H3 5-17 Q T A R K S T G G K A P R],peptide microarray binding signal,"[1]; peptide region: H3 5-17, binder concentration: 50 nM",0.00796 ± 0.00026
same,peptide microarray binding signal,"[1]; peptide region: H3 5-17, binder concentration: 500 nM",0.00462 ± 0.00035
same,peptide microarray binding signal,"[2]; peptide region: H3 5-17, binder concentration: 10 nM",0.00376 ± 7.2e-05
same,peptide microarray binding signal,"[2]; peptide region: H3 5-17, binder concentration: 100 nM",0.00489 ± 0.00045
same,peptide microarray binding signal,[3]; [17],0.000982 ± 8.5e-05
same,peptide microarray binding signal,[3]; [18],0.00143 ± 0.00013
same,peptide microarray binding signal,[4]; [17],0.00242 ± 0.0011
same,peptide microarray binding signal,[4]; [18],0.00265 ± 0.00021
QTARKSTGGKAPR [H3 5-17 Q T A R Kac S T G G Kac A P R],peptide microarray binding signal,"[1]; peptide region: H3 5-17, peptide modifications: H3K9ac H3K14ac, binder concentration: 50 nM",0.0318 ± 0.0049
same,peptide microarray binding signal,"[1]; peptide region: H3 5-17, peptide modifications: H3K9ac H3K14ac, binder concentration: 500 nM",0.0984 ± 0.027
same,peptide microarray binding signal,"[2]; peptide region: H3 5-17, peptide modifications: H3K9ac H3K14ac, binder concentration: 10 nM",0.0862 ± 0.034
same,peptide microarray binding signal,"[2]; peptide region: H3 5-17, peptide modifications: H3K9ac H3K14ac, binder concentration: 100 nM",0.048 ± 0.023
same,peptide microarray binding signal,[3]; [19],0.0141 ± 0.0045
same,peptide microarray binding signal,[3]; [20],0.0234 ± 0.0064
same,peptide microarray binding signal,[4]; [19],0.03 ± 0.0085
same,peptide microarray binding signal,[4]; [20],0.0332 ± 0.014
QTARKSTGGKAPR [H3 5-17 Q T A R Kac S T G G Kme A P R],peptide microarray binding signal,"[1]; peptide region: H3 5-17, peptide modifications: H3K9ac H3K14me1, binder concentration: 50 nM",0.00746 ± 0.00018
same,peptide microarray binding signal,"[1]; peptide region: H3 5-17, peptide modifications: H3K9ac H3K14me1, binder concentration: 500 nM",0.024 ± 0.0017
same,peptide microarray binding signal,"[2]; peptide region: H3 5-17, peptide modifications: H3K9ac H3K14me1, binder concentration: 10 nM",0.023 ± 0.0062
same,peptide microarray binding signal,"[2]; peptide region: H3 5-17, peptide modifications: H3K9ac H3K14me1, binder concentration: 100 nM",0.0497 ± 0.004
same,peptide microarray binding signal,[3]; [21],0.00345 ± 0.00048
same,peptide microarray binding signal,[3]; [22],0.00205 ± 3.8e-05
same,peptide microarray binding signal,[4]; [21],0.0192 ± 0.002
same,peptide microarray binding signal,[4]; [22],0.00882 ± 0.00058
QTARKSTGGKAPR [H3 5-17 Q T A R Kac S T G G Kme2 A P R],peptide microarray binding signal,"[1]; peptide region: H3 5-17, peptide modifications: H3K9ac H3K14me2, binder concentration: 50 nM",0.00746 ± 0.00033
same,peptide microarray binding signal,"[1]; peptide region: H3 5-17, peptide modifications: H3K9ac H3K14me2, binder concentration: 500 nM",0.0201 ± 0.0018
same,peptide microarray binding signal,"[2]; peptide region: H3 5-17, peptide modifications: H3K9ac H3K14me2, binder concentration: 10 nM",0.0147 ± 0.0015
same,peptide microarray binding signal,"[2]; peptide region: H3 5-17, peptide modifications: H3K9ac H3K14me2, binder concentration: 100 nM",0.0485 ± 0.015
same,peptide microarray binding signal,[3]; [23],0.0108 ± 0.00077
same,peptide microarray binding signal,[3]; [24],0.00468 ± 0.00039
same,peptide microarray binding signal,[4]; [23],0.0189 ± 0.00074
same,peptide microarray binding signal,[4]; [24],0.406 ± 0.064
